Screens from PubChem.
IDE cell activ: activators of human insulin-degrading enzyme in cells; activation, % at 5.96 µM; P14735; HEK cells, FAbeta-B cleavage, fluorescence polarization; 0% vehicle, 100% cell-free pure enzyme wells; actives 0.073% (n = 340,000);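 active = activation above the mean of all tested compounds plus 3 SD, set per screening campaign, cut at about 17% in these data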
IDE inh: inhibits human insulin-degrading enzyme in HEK cells. FAbetaB cleavage, fluorescence polarization. inhibition, % at 5.59 µM. actives 0.41% (n = 320,000). AID 434962;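 active = percent inhibition above the average of all tested compounds plus 3 SD, set per screening campaign, cut at about 16% in these data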;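 note: IDE supplied by intact live HEK cells; FP after avidin binding of uncleaved biotin substrate so inhibition keeps polarization high; 0% = DMSO wells and 100% = 60 µM reference IDE inhibitor Ii1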
Calb FLC: C. albicans growth modulation with fluconazole; AID 1979; growth inhibition, % (test concentration not listed); actives 0.57% (n = 300,000); C. albicans CaCi-2 (fluconazole-resistant clinical isolate) + fluconazole, Alamar Blue growth, 48 h;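 active = growth inhibition above about 58% in most replicates, limit read from the data, passing the limit was not always enough; inconclusive = exactly half the replicates above a set limit; inactive = most replicates below a set limit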;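 note: all wells also contain fluconazole at 8 µg/ml as a sub-toxic cotreatment; 0% = median of DMSO wells and 100% = median of geldanamycin control wells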
Rin1 Abl inh: blocks binding of human Rin1 to Abl. P00519+Q13671. TR-FRET Rin1/Abl binding, biochemical. actives 0.4% (n = 360,000). inhibition, % at 7.35 µM. AID 588664; in the data active = inhibition above about 5%, passing the limit was not always enough
Rpn11 inh: inhibitors of human proteasome Rpn11. human 26S proteasome, Ub4-pepOG fluorescence polarization; 20S core pre-blocked with epoxomicin. inhibition, % at 20 µM. actives 0.59% (n = 360,000);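 active = inhibition at 20 µM, scaled to each plate's controls, above about 33%, limit read from the data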
TPT1 inhibitor: C. albicans TPT1 enzyme inhibition. inhibition, % at 5 µM. recombinant caTPT1, FP RNA substrate dephosphorylation. actives 0.81% (n = 300,000). AID 1962;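 active = inhibition above the mean of all tested compounds plus 3 SD, set per screening campaign, cut at about 24% in these data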;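 note: plate controls were DMSO alone for no effect and ferristatin control at 100 nM for full effect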
Rpn11 inh conf: Rpn11 inhibition confirmation, single concentration; shares compounds with Rpn11 inh; purified human 26S proteasome, Ub4-pepOG fluorescence polarization; proteasome pretreated with epoxomicin; inhibition, % at 20 µM; actives 29% (n = 1,900)
MMP-2 inh: counter-screen for RPN11 inhibitors: inhibition of human MMP-2. shares compounds with Rpn11 inh. inhibition, % at 20 µM. actives 4% (n = 1,900). recombinant MMP-2, FRET peptide cleavage fluorescence;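 note: human MMP-2 activated beforehand with APMA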
Thrombin inh: thrombin (bovine) inhibition counter-screen; shares compounds with Rpn11 inh; bovine thrombin cleavage of Ub4-pepOG, fluorescence polarization; inhibition, % at 20 µM; actives 13% (n = 1,900);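 active = mean inhibition at least 40% at 20 µM, or signal 3 deviations below plate average, so some actives read negative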;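 note: plate controls were thrombin with DMSO for no effect and buffer wells lacking thrombin for full effect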
Target sequence (P00735 whole entry, looked up): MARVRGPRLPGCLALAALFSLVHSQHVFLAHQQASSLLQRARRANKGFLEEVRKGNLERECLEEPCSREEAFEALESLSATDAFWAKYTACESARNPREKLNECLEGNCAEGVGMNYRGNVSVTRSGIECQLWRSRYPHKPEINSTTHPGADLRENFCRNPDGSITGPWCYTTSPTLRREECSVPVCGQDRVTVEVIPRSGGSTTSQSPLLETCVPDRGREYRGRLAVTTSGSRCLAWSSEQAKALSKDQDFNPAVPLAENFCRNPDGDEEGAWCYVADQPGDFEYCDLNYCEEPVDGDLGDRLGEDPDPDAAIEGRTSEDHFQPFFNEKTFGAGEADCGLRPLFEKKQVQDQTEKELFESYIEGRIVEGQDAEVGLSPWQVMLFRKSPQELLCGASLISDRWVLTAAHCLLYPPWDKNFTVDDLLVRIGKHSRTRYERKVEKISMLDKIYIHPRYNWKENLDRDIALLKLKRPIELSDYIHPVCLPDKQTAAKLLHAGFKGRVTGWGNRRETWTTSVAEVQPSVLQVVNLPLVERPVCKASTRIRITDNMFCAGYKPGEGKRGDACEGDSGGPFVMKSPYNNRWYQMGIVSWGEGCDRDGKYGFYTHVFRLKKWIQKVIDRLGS
An asterisk follows results filed as active; u = inconclusive; x = no result given; + = active, no number. Rows were chosen to be rich in hits. Some 2.3% of all compounds tested hit in one or more screens of this group. Cut-off read from the data, not from the text of the source, unless noted: active = inhibition above about 40%; inactive = the rest.

SMILES	IDE cell activ	IDE inh	Calb FLC	Rin1 Abl inh	Rpn11 inh	TPT1 inhibitor	Rpn11 inh conf	MMP-2 inh	Thrombin inh
CN(Cc1ccc(C(C)(C)C)cc1)C(=O)Cc1ccc(S(=O)(=O)N2CCOCC2)s1	1	3	x	-1	13	x	x	x	x
O=S1(=O)CC(N2CCN(CC3CC3)CC2)CN1Cc1cn(Cc2ccccc2C(F)(F)F)nn1 (stereo not drawn)	x	x	x	0	0	x	x	x	x
Cc1ccc(C(=O)NNC(=O)c2cc(C)nc3ccccc23)cc1	-1	6	x	-3	-3	x	x	x	x
COc1ccc(OC2(C)CCN(Cc3ccccc3OC(F)F)C2)cc1 (stereo not drawn)	x	x	x	3	2	x	x	x	x
Cc1occc1-c1nnc(SCC(N)=O)n1Cc1ccccc1	3	-4	-1	-2	2	-1	x	x	x
CCOc1ccccc1C1N=C(c2ccc(OC)cc2)CC(c2ccccc2O)N1 (stereo not drawn)	1	7	2	1	42*	0	-13	-46	-4
CCOc1ccc(N2CC(C(=O)Nc3cc(S(=O)(=O)N4CCCCC4)ccc3C)CC2=O)cc1 (stereo not drawn)	-1	2	x	-2	-2	x	x	x	x
Cc1cc(-c2csc(NC(=O)c3ccc(C#N)cc3)n2)c(C)n1Cc1ccccc1	2	3	11	0	11	6	x	x	x
c1cc(-c2ccc(CN3CCOCC3)cc2)n2ccnc2c1	x	x	x	-2	5	x	x	x	x
Cc1sc2nc(CSC(C)C(=O)Nc3ccccn3)[nH]c(=O)c2c1C (stereo not drawn)	-1	-1	x	1	19	x	x	x	x
CC1=C(C(=O)N(C)C)CC(CC(=O)NCc2cccs2)C(=O)N1Cc1ccc(F)cc1 (stereo not drawn)	x	x	x	3	0	x	x	x	x
COc1ccc(OCC(=O)NNC(=S)NC(=O)C2CC2)cc1	-6	x	14	1	-4	x	x	x	x
CC1CCN(c2ccc(NC(=O)C3CCCN3S(=O)(=O)c3ccc(F)cc3)cc2)CC1 (stereo not drawn)	7	-3	x	2	7	x	x	x	x
COc1ccc(-n2nnc3c(=O)n(CC(=O)Nc4ccc5c(c4)OCCO5)cnc32)cc1OC	0	1	8	4	44*	3	17	-25	7
N#Cc1cc(C(=O)c2cc(Br)ccc2O)cn(Cc2ccccc2)c1=O	-4	10	-1	2	50*	16	13	0	18
Cc1ccc(NC(=O)c2ccc(Cl)c(S(=O)(=O)N3CCc4ccccc43)c2)nc1	5	x	x	2	13	x	x	x	x
Fc1ccccc1-c1nc(-c2ccccc2)no1	1	7	-1	-1	46*	1	6	11	-9
O=C(O)Cn1cc(/C=C/[N+](=O)[O-])c2ccccc21	0	4	3	2	6	4	x	x	x
Cn1c2ccccc2c(=O)c2c(=O)n(C3CCCCCC3)c(C3CCCCC3)nc21	6	x	11	0	146*	x	-4	-40	-7
CCCN(CC(=O)Nc1cc(C)on1)S(=O)(=O)c1cccc(C(F)(F)F)c1	0	4	9	3	35*	-3	-5	21	1
N#C/C(=C(/O)COC(=O)COc1cccc(Br)c1)c1nc2ccccc2[nH]1	0	4	10	-14	42*	18	37	-12	25
Cc1ccc(NC(=O)c2ccc(Cl)c(S(=O)(=O)N3CCCC3)c2)nc1	0	2	5	0	-5	-1	x	x	x
O=C(Nc1ccc2c(c1)CCC2)c1cc(S(=O)(=O)N2CCN(c3ccccc3)CC2)ccc1Cl	-2	-2	2	3	64*	22	41*	14	-50
CCOC(=O)c1cc(-c2ccccc2)sc1NC(=O)C(C)N1C(=O)NC(C)(c2ccc(Cl)cc2)C1=O (stereo not drawn)	2	6	-2	-1	120*	5	13	11	4
O=C(O)c1cccc(CSc2ncn[nH]2)c1	0	1	-5	-6	4	-1	x	x	x
CCN(CC)c1ccc(/C=N/N2CCOCC2)cc1	3	-5	-11	0	-5	0	x	x	x
